Source: PubChem BioAssay (National Center for Advancing Translational Sciences (NCATS))
G9a inh – blocks human histone lysine methyltransferase G9a | Q96KQ7 | G9a H3K9 monomethylation, AlphaScreen, 2 h | Potency, µM (titrated, usually from 102 µM), inactives show at the top dose activity, negative = inhibition, hits mostly inhibitors | 350,000 tested, 8.8% active; note: potency is the fitted concentration of half-maximal effect; % is set by controls: 0 for no effect and ±100 for the full control effect; nearly all actives have a fitted effect of over 75% in size
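G9a (20 nM) preincubated 15 min RT with compounds, then 500 nM biotinylated H3K9 peptide and 20 uM SAM added; 2 h RT reaction. Monomethyl-H3K9 product detected by AlphaScreen with anti-H3K9me1 antibody, streptavidin donor and anti-rabbit IgG acceptor beads.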
CtBP-E1A inh – blocks the CtBP interaction with E1A; AlphaScreen GST-E1A/His-CtBP binding, 1536-well; hits give low values; activity change, % (test concentration not listed); 340,000 tested, 0.49% active; AID 651724; in the data active = activity change below about -65%; inconclusive = mostly about -30% to -63%; note: % is set by controls: 0 for no effect and ±100 for the full control effect
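Steps: dispense buffer (Tris pH 8.0, NaCl 300 mM, TCEP 1 mM, BSA, Tween 20); add 5X protein mix (GST-E1A, His-CtBP, 125 nM each); pin 23 nL compound; 2 h at 37 °C, dark; add 5X beads (50 ug/mL); 1 h; read.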
HP1b chromo inh – inhibitors of HP1-beta chromodomain binding to methylated histone tails; Potency, µM (doses to about 114 µM), without a hit: top-dose activity change, negative = inhibition, most hits filed as inhibitors; AlphaScreen HP1-beta / biotin-H3K9me3 peptide binding; P83916; 390,000 tested, 0.56% active; note: potency is the fitted concentration of half-maximal effect; nearly all actives have a fitted effect of over 70% in size
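HP1-beta protein (50 nM final) preincubated 30 min at room temperature with biotinylated H3(1-18)K9me3 peptide (50 nM) in PBS pH 7.4, 0.01% Tween-20, then compound added for 30 min. AlphaScreen streptavidin donor/nickel chelate acceptor beads (10 ug/mL final), 30 min dark, luminescence read.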
Six1-Eya2 inh – blocks human Six1 binding to Eya2; AlphaScreen GST-Six1/His-Eya2 binding, biochemical; hits give low values; activity change, % (no concentration beside the values); 360,000 tested, 0.56% active; in the data active = activity change below about -65%; inconclusive = mostly about -30% to -63%; note: % is set by controls: 0 for no effect and ±100 for the full control effect
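AlphaScreen with GST-Six1 and His-Eya2 (5X mix: 250 nM and 500 nM), glutathione donor and nickel acceptor beads; buffer 50 mM Tris pH 8.0, 300 mM NaCl, 1 mM TCEP; 1 h at 37 C in the dark.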
JMJD2A Tudor – JMJD2A Tudor domain (human) inhibition | 390,000 tested, 4.4% active | Potency, µM (doses to about 114 µM), for inactives: at the top dose activity change, negative = inhibition, actives largely listed as inhibitors | AID 504339 | O75164 | AlphaScreen JMJD2A-Tudor / H3K4me3 peptide binding; note: potency is the fitted concentration of half-maximal effect; % is set by controls: 0 for no effect and ±100 for the full control effect; nearly all actives have a fitted effect of over 50% in size
BAZ2B inh – inhibitors of human BAZ2B bromodomain | Q9UIF8 | AlphaScreen BAZ2B-H3K14Ac peptide displacement | Potency, µM (top dose mostly 114 µM), for inactives: at the top dose activity change, negative = inhibition, actives largely listed as inhibitors | 360,000 tested, 4.4% active | AID 504333; note: potency is the fitted concentration of half-maximal effect; % is set by controls: 0 for no effect and ±100 for the full control effect; nearly all actives have a fitted effect of over 60% in size
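BAZ2B (50 nM) with biotin-H3(5-23)K14Ac peptide (50 nM) in PBS pH 7.4, 0.01% Tween-20, preformed 30 min, then compound 30 min at room temperature; top concentration 110uM. AlphaScreen streptavidin donor/nickel chelate acceptor beads (10 ug/mL final), 20 min dark, signal read.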
An asterisk follows results filed as active; ? = inconclusive; nt = no result given; ! = a repeat was not active; [ ] = dose if it differs, or a comment. Most compounds without a hit are left out; they make up all but 10% or so of the library. Unless noted, calls come from the whole dose curve; as a rule, active = well fitted inhibition curve with a large enough effect; inconclusive = small, poorly fitted or top-dose-only effect; inactive = no such curve, though single readings can be large or run the other way.

SMILES	G9a inh	CtBP-E1A inh	HP1b chromo inh	Six1-Eya2 inh	JMJD2A Tudor	BAZ2B inh
C=CCc1cc(Cl)ccc1OCCn1ccnc1	7.1µM*	-8	?	-4	20µM*	50µM*
COc1ccccc1NC(=O)c1ccccc1NC(=O)c1ccccn1	?	-8	13%	-3	-9%	3%
CC(C)(C)OC(=O)n1c2ccsc2c2cnn(Cc3ccccc3F)c(=O)c21	nt	nt	nt	nt	-18%	nt
COc1ccc(NS(=O)(=O)c2ccc3oc(SC)nc3c2)cc1	40µM*	4	?	-5	-8%	-1%
COc1ccccc1CNC(=O)COc1ccccc1C(=O)c1cnn(-c2ccccc2)c1	?	-7	36%	-7	-20%	-6%
Fc1ccc(-c2nc3ccc(Br)cn3c2Cc2ccsc2)cc1	nt	19	nt	12	nt	nt
CCN1CCC[C@H]1CNC(=O)c1c(O)c(Cl)cc(Cl)c1OC	8.9µM*!	0	37%	-5	?	-24%
Nc1c(C(=O)c2ccc(Br)s2)oc2ccccc12	45µM*	8	32%	20	11%	-3%
O=C(Nc1nnc(C2CC2)o1)c1ccc(S(=O)(=O)N2CCCCC2)cc1	17%	-17	46%	-18	?	56µM*
Cc1ccc(S(=O)c2ccc(NC(=O)C3CC3)cc2C#N)cc1 (centres undefined)	2%	9	-18%	8	14µM*	-1%
Cc1cc(NC(=O)CN2CCN(c3ncccn3)CC2)no1	8.9µM*	-4	?	5	20µM*	56µM*
CCC1(c2ccc(Cl)cc2)NC(=S)N(c2ccc(C)c(C)c2)N1 (centres undefined)	18µM*	7	15%	-8	-26%	-26%
Cc1ccc(CC2CC(=O)N(c3nc4ccccc4s3)C2=O)cc1 (centres undefined)	-19%	nt	32%	4	-4%	-14%
COc1cc(/C=C2\CCC/C(=C\c3ccc(O)c(OC)c3)C2=O)ccc1O	45µM*	0	?	1	28µM*	?
Cc1ccc(NC(=O)CCCN2C(=O)/C(=C/C=C/c3ccccc3)SC2=S)cc1	-2%[59 µM]	27	-24%	15	-12%[57.1 µM]	-11%
CCC(=O)N1CCc2cc(Br)cc(S(=O)(=O)CCC(=O)N(CC)CC)c21	6%	4	25%	-15	-13%	-1%
COc1cc2c(cc1OC)C(CSc1ccccc1C(=O)O)=NC(C)(C)C2	?	1	-1%	-15	?	79µM*
N#Cc1cc2c(nc1SCc1ccncc1)CCC2	3.2µM*	-4	10%	2	22µM*	3%
CC[n+]1c(/C=C2\Sc3ccccc3N2C)ccc2cccc(C)c21	25µM*	-25	?	?	-23%[57.1 µM]	45µM*
Cc1nc(SCC(=O)N2CCC(Cc3ccccc3)CC2)[nH]c(=O)c1C	?	3	11%	6	-17%	-3%
O=C(CSc1nnnn1-c1cccnc1)Nc1ccccc1F	5%	-4	-4%	-9	-9%	-12%
COc1ccc(N2CCN(CCCNC(=O)c3ccc4nc(Cc5ccccc5)oc4c3)CC2)cc1	14µM*	nt	-33%[57 µM]	nt	32µM*	40µM*
Cc1cccc(N2C(=O)CS(=O)(=O)C23C(=O)N(C)c2ccccc23)c1 (centres undefined)	-24%[59 µM]	nt	30%	nt	-10%	8%[57.1 µM]
Cc1c(C(=O)N(Cc2ccc(N(C)C)cc2)C2CCS(=O)(=O)C2)oc2ccccc12 (centres undefined)	13µM*	?	?	?	14µM*	28µM*
CCc1cc2c(cc3c(=O)n(CC(=O)NC4CCC(C)CC4)ncn32)s1 (centres undefined)	-5%[59 µM]	nt	11%	nt	-14%	1%
SMILES	G9a inh	CtBP-E1A inh	HP1b chromo inh	Six1-Eya2 inh	JMJD2A Tudor	BAZ2B inh
Cc1cc(C)nc(NS(=O)(=O)c2ccc(N=Cc3c(C)[nH]n(-c4ccccc4)c3=O)cc2)n1	5%[59 µM]	2	-5%	?	79µM*	-7%
COCCN1CCn2c(nc3cc(NC(=O)c4cccs4)ccc32)C1	20µM*	0	16%	-20	-12%	-33%
O=C(Nc1nnc(-c2ccccc2)s1)c1ccc(Cl)c(S(=O)(=O)N2CCOCC2)c1	-28%	nt	nt	nt	nt	9%
COc1cc(/C=N/NC(=O)CCOc2ccccc2C)cc(Br)c1O	50µM*	nt	-1%	-11	0%[11.4 µM]	-16%
COc1ccc(-c2cc(C(C)=O)c(C)n2CCC(=O)NCc2ccccc2OC)cc1	-38%[59 µM]	nt	-2%	nt	-34%	?
N#Cc1cccc(NC(=O)CSc2cccc[n+]2[O-])c1	nt	10	52%	1	-12%	nt
COc1ccc(Cl)cc1NC(=O)CN(C)C(=O)c1ccc(N2CCCCCC2)c([N+](=O)[O-])c1	22µM*	-23	?	-25	?	?
O=C1c2ccccc2NC(c2cccc(F)c2)N1Cc1ccccc1 (centres undefined)	16%	3	47%	8	17%	16%
COCCn1c(SCC(=O)N2CCCC2)nnc1C(C)C	-22%	8	33%	2	-5%	-3%
CCOC(=O)CSc1nnc(NC(=O)c2cc([N+](=O)[O-])cc([N+](=O)[O-])c2)s1	25µM*	-24	31%	4	?	-10%
CCOC(=O)c1c(C)[nH]c(C)c1S(=O)(=O)N1CCN(c2ccc(Cl)cc2)CC1	?	nt	-6%	nt	-32%	-39%
CC(=O)N1CC[n+]2c(-c3ccc(Cl)cc3)csc21	14µM*	-2	16%	6	40µM*	-33%
Cc1cccc(NC(=S)N2CCC(NC(=O)c3ccco3)CC2)c1	?	2	41%	6	-11%	-12%
COc1cc(/C=N/NC(=O)c2ccccc2O)ccc1OCC(=O)Nc1ccccc1	-5%[59 µM]	0	58%	-20	-24%	79µM*
CN(C)c1ccc(N=Nc2ccccc2Br)cc1	3.5µM*	-90*	5µM*	-87*	10µM*	4.5µM*
O=C(CCCc1ccccc1)N1CCc2ccccc21	130%	4	91%	19	63%	34%
O=c1cc(CCl)nc2sc3ccccc3n12	?	-3	-14%	-11	50µM*	50µM*
CCOc1ccc(CCNC(=O)C2CC(C)=CCC2C(=O)O)cc1OCC (centres undefined)	22µM*	4	?	-8	25µM*	50µM*
COC(=O)c1cccc(-n2c(CCC(=O)O)ccc2-c2ccc(OC)cc2)c1	18µM*	nt	12%	nt	-20%	?
O=C(CC1S/C(=N/N=C2CCCCCC2)NC1=O)Nc1ccccc1F (centres undefined)	26%	1	55%	3	1%	-2%
